High-throughput results deposited in PubChem by Broad Institute.
Shown are actives, neighbours in structure and some others; about 2.2% of the full set was active somewhere.
PGC1a acetyl inh: inhibitors of PGC1a acetylation signal, primary screen, cell-based, U2OS, AlphaScreen, inhibitor mode. hit rate 0.17% among 350,000. AlphaScreen anti-acetyl-lysine; with virally co-expressed GCN5 acetyltransferase. inhibition, % at 15.6 µM;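 active = every replicate shows inhibition of at least 40%; inconclusive = mean inhibition at least 40% but some replicate below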
DENV2 CPE: inhibitors of DENV2 cytopathic effect, primary screen, cell-based, plate reader, single concentration; DENV2-infected cells, cytopathic effect rescue; CPE inhibition, % at 9.99 µM; hit rate 1.7% among 350,000; AID 651640, 2012; in the data active = CPE inhibition above about 20%, passing the limit was not always enough; inconclusive = no clear call, values can overlap the other calls; tested in BHK-21 cells
Statin myotox sup: suppressors of statin myotoxicity in C2C12 myotubes, primary screen, cell-based, single point, plate reader; hit rate 0.78% among 330,000; C2C12 myotubes + simvastatin, ATP luminescence, 48 h; scaled: DMSO 0, geranylgeraniol control 100; rescue of ATP level, % at 7.49 µM;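 active = mean ATP rescue above about 67%, or every replicate alone reaching that limit, limit read from the data, passing the limit was not always enough; inconclusive = no clear call, values can overlap the other calls; inactive = mean under the limit and some replicate under it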;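 also: myotubes were challenged with 10 µM simvastatin during compound exposure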
miR122 inh: miR-122 Renilla sensor signal increase in Huh7, primary screen, miR-122 inhibitor project, cell-based, single point, plate reader | hit rate 0.3% among 340,000 | activation (reporter increase), % at 12.5 µM | Huh7 miR-122 Renilla luciferase sensor, 48 h; neutral wells = 0, positive control = 100;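 active = mean replicate activation score at least 90 and every replicate individually at or above 90; inconclusive = only one of the two criteria met; inactive = neither criterion met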;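 also: higher luciferase means less miR-122 activity so hits act as miR-122 inhibitors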
PvdQ inh: P. aeruginosa PvdQ acylase inhibitors, primary screen, biochemical, fluorescence, plate reader and imaging, single point; AID 488965, 2010; hit rate 0.063% among 340,000; purified PvdQ acylase; inhibition, % at 10 µM; PvdQ acylase [Pseudomonas aeruginosa LESB58]; in the data active = inhibition above about 30%, passing the limit was not always enough; inconclusive = no clear call, values can overlap the other calls
A number is an active result; . = inactive; ? = inconclusive; / = not tested or not shown; ! = not confirmed by another sample.

SMILES	PGC1a acetyl inh	DENV2 CPE	Statin myotox sup	miR122 inh	PvdQ inh
COc1ccc(CN(C)C[C@@H]2OCCCC[C@H](C)Oc3ccc(NS(=O)(=O)c4ccc(Cl)cc4)cc3C(=O)N([C@@H](C)CO)C[C@H]2C)cc1	.	31	/	.	/
COc1ccc(C2C(C(=O)OCC(=O)NC(C)(C)C)CCC(=O)N2c2ccc(C)cc2)cc1OC (centres undefined)	.	/	.	.	.
COc1ccc(NC(=O)N(C)C[C@@H]2OCCCC[C@@H](C)Oc3ccc(NC(=O)c4ccncc4)cc3C(=O)N([C@H](C)CO)C[C@H]2C)cc1	.	20	/	.	/
Cc1cc(C)c2cc(CN(Cc3ccco3)C(=O)NCc3ccccc3)c(=O)[nH]c2c1	.	/	110	.	.
CNC[C@@H]1Oc2ncc(-c3ccccc3)cc2C(=O)N([C@H](C)CO)C[C@@H]1C	.	.	.	.	/
COc1cc(C(=S)N2CCCCC2)ccc1OCC(=O)N1CCCC1	.	/	.	.	.
Cc1nc2c(OCCC3CCCCC3)cccn2c1N(C)C(=O)CCC1CCCC1	.	41	.	.	/
CCCN1C[C@@H](C)[C@H](OC)CN(C)C(=O)c2ccc(NS(=O)(=O)c3ccccc3)cc2OC[C@@H]1C	.	37.2	.	.	/
Cc1cc(C)c(NC(=O)Nc2ccc3c(c2)OCO3)c(C)c1	.	.	.	.	.
S=P(N1CC1)(N1CC1)N1CC1	.	42	.	.	.
COc1ccccc1S(=O)(=O)N[C@H]1CC[C@@H](CCNC(=O)C2CCOCC2)O[C@@H]1CO	.	.	.	/	/
O=C(NC1CCCC1)C(c1ccccc1F)N(C(=O)Cc1cccs1)c1ccc2c(c1)OCCO2 (centres undefined)	.	.	.	172	.
COc1ccccc1NC(=O)Nc1ccc2c(c1)C(=O)N(C)C[C@H](OC)[C@H](C)CN[C@@H](C)CO2	.	.	.	/	/
COc1ccc(C2Nc3cccc4cccc(c34)N2)cc1Br	.	.	.	.	.
CCOc1ccc(Br)cc1S(=O)(=O)NCCN1CCCC1	.	.	.	.	.
CCN(CC)c1ccc(C2C(C(=O)OCCOC)=C(C)NC3=C2C(=O)CC(C)(C)C3)cc1 (centres undefined)	.	/	.	95	.
CN(C)c1ccc(CC(=O)N2CCCC(c3cc(C(=O)Nc4ccc(F)c(Cl)c4)no3)C2)cc1 (centres undefined)	.	33.0	.	.	/
COc1ccccc1NS(=O)(=O)c1cc(NC(=O)c2sccc2C)ccc1N1CCOCC1	.	.	.	.	.
C[C@@H]1CCCCO[C@@H](CN(C)C(=O)CCC(F)(F)F)[C@@H](C)CN([C@@H](C)CO)C(=O)c2cc(NC(=O)Nc3ccccc3)ccc2O1	.	.	/	.	/
Cc1cccc(NC(=O)c2cc(S(=O)(=O)NCc3ccco3)ccc2F)c1C	.	/	79	.	.
NC(=O)Cn1cc(/C=N\NS(=O)(=O)c2ccc(Cl)cc2)c2ccccc21	.	.	.	127.8	.
C[C@H]1CN([C@@H](C)CO)C(=O)Cc2cc(NC(=O)c3ccncc3)ccc2O[C@@H]1CN(C)C(=O)Nc1cccc2ccccc12	.	.	?	.	/
CCCCCC(=O)N1C[C@H](n2cc(COC(=O)c3ccccc3)nn2)[C@@H](O)C[C@@H]1c1ccc(Cl)cc1	.	53	.	.	/
CCOC(=O)N1CCN(C(=O)CNCc2cccs2)CC1	.	/	93	.	.
CO[C@H]1CN(C)C(=O)c2ccc(NS(C)(=O)=O)cc2OC[C@H](C)N(C(=O)C2CC2)C[C@H]1C	.	/	.	/	/
SMILES	PGC1a acetyl inh	DENV2 CPE	Statin myotox sup	miR122 inh	PvdQ inh
Cc1ccc(S(=O)(=O)Nc2cccc(-c3cn4ccsc4n3)c2)cc1	.	/	.	142	.
O=C(Nc1cccc(Cl)c1)c1ccccc1	.	28.2	.	.	.
C[C@@H]1CCCCO[C@H](CN(C)C(=O)c2ccncc2)[C@@H](C)CN([C@H](C)CO)C(=O)c2cc(NC(=O)c3ccccc3)ccc2O1	.	.	/	.	/
Cc1ccc(N(CC(=O)NCc2cccs2)S(=O)(=O)c2cccs2)cc1	.	/	.	182	.
CN1CCN(C(=O)[C@@H]2[C@@H](CO)[C@@H]3Cn4c(ccc(C5=CCCCC5)c4=O)[C@H]2N3S(C)(=O)=O)CC1	/	.	.	/	/
CCOC(=O)c1ccc(S(=O)(=O)N2CCN(C(=O)c3cc4ccccc4o3)CC2)cc1	.	?	.	.	.
Cc1cccc(C)c1NC(=O)CN1CCN(C(=O)CN2C(=O)NC3(CCCCC3C)C2=O)CC1 (centres undefined)	.	25	.	.	.
COc1ccc2c(c1)sc(N)[n+]2Cc1cc(C)cc2cccnc12	/	71	.	.	.
CO[C@H]1CN(C)C(=O)c2ccc(NC(=O)NC(C)C)cc2OC[C@@H](C)N(C)C[C@H]1C	.	.	.	/	/
CC(=O)N(C)C[C@@H]1Oc2cc(-c3ccccc3)ccc2S(=O)(=O)N([C@H](C)CO)C[C@@H]1C	.	.	.	.	/
C[C@@H](NC(=O)[C@@H]1[C@@H](CO)[C@@H]2Cn3c(ccc(-c4ccncc4)c3=O)[C@@H]2N1C)c1ccccc1	/	.	.	/	/
Cc1ccccc1-c1nc2c(s1)CCc1onc(-c3ccc(Cl)cc3)c1-2	/	104.6	.	/	.
CC(C)NC(=O)N1C[C@H]2[C@@H](c3ccccc31)[C@@H](CO)N2C(=O)C1CCCC1	.	.	.	.	/
O=C(C[C@H]1CC[C@@H]2[C@H](COC[C@@H](O)CN2Cc2ccc(F)cc2)O1)NCc1ccccc1Cl	.	.	.	.	/
C[C@@H]1CN([C@H](C)CO)C(=O)c2cc(NC(=O)Cc3ccccc3)ccc2O[C@@H](C)CCCCO[C@H]1CN(C)Cc1ccc(Cl)c(Cl)c1	/	.	.	.	/
C[C@H](CO)N1C[C@H](C)[C@H](CN(C)C(=O)Nc2ccc(C(F)(F)F)cc2)OCCCC[C@H](C)Oc2ccc(NS(=O)(=O)c3ccc(F)cc3)cc2C1=O	.	82	/	.	/
COc1ccccc1-c1cc(C(F)(F)F)nc(S(=O)(=O)CCCC(=O)O)n1	.	/	.	.	.
CC(C)n1c(/C=C/c2ccccc2)nc2ccccc21	/	/	.	192	.
O=C(NCC[C@@H]1CC[C@H](NC(=O)Nc2cc(F)ccc2F)[C@@H](CO)O1)Nc1ccc(F)cc1	.	.	.	/	/
C[C@@H]1CCCCO[C@@H](CN(C)C(=O)Cc2ccccc2)[C@@H](C)CN([C@H](C)CO)C(=O)c2cc(NS(=O)(=O)c3ccc(Cl)cc3)ccc2O1	.	24.5	/	.	/
C[C@@H](NC(=O)C[C@@H]1C=C[C@H](NC(=O)C2CCC2)[C@@H](CO)O1)c1ccccc1	.	24.3	.	/	/
C[C@H](CO)N1C[C@H](C)[C@@H](CN(C)C(=O)C2CCC2)Oc2ncc(C#CC(C)(C)O)cc2C1=O	.	23	.	.	/
C[C@H](CO)N1C[C@H](C)[C@H](CN(C)S(=O)(=O)c2ccc(Cl)cc2)Oc2c(NS(=O)(=O)c3ccc(Cl)cc3)cccc2C1=O	.	.	.	.	/
O=C(C1=C[C@H](C2CC2)C[C@H](OCCCCO)O1)N1CCN(Cc2ccc3c(c2)OCO3)CC1	.	.	.	.	.
